Results reported in PubChem BioAssay (EPA / NIEHS).
Values joined by “and” are separate entries in the source; they are usually repeats but may differ in a detail not shown here. Equal values may be shown once. Some structures have more than one record in an assay (separate samples or runs), and their calls can disagree. Active and inactive are the calls of the source. How the source made its calls: active means hit-call score of the fitted dose curve at least 0.9, where 1 is the maximum; inactive means score below 0.9.

Columns and labels:
[1] = read-out: Interferon-gamma inducible Protein 10 (IP10), CXCL10 (gene 3627); assay: BSK_hDFCGF_IP10: BioMAP Diversity Plus: hDFCGF Assay for Interferon-gamma inducible Protein 10 (IP10) Biomarker Activity (AID 2283053); details: primary human foreskin fibroblasts; actives raise or lower the signal
How it was run: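 Primary foreskin fibroblasts, human; 24 h compound exposure; IP-10 by ELISA; bidirectional fit vs DMSO.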

[2] = read-out: Urokinase-type plasminogen activator receptor (uPAR), PLAUR (gene 5329); assay: BSK_CASM3C_uPAR: BioMAP Diversity Plus: CASM3C Assay for Urokinase-type plasminogen activator receptor (uPAR) Biomarker Activity (AID 2283054); details: primary human coronary artery smooth muscle cells; actives raise or lower the signal;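 further: cell-surface uPAR protein level quantified by ELISA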
[3] = read-out: Vascular cell adhesion molecule 1 (VCAM1), VCAM1 (gene 7412); assay: BSK_CASM3C_VCAM1: BioMAP Diversity Plus: CASM3C Assay for Vascular cell adhesion molecule 1 (VCAM1) Biomarker Activity (AID 2283055); details: primary human coronary artery smooth muscle cells; actives raise or lower the signal;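 further: VCAM-1 protein level quantified by ELISA on the cells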
[4] = read-out: Collagen III, COL3A1 (gene 1281); assay: BSK_hDFCGF_CollagenIII: BioMAP Diversity Plus: hDFCGF Assay for Collagen III Biomarker Activity (AID 2283056); details: primary human foreskin fibroblasts; actives raise or lower the signal
How it was run: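 Cells: human foreskin fibroblasts, primary. Dosing followed by 24 h incubation, then ELISA for collagen III. Both increases and decreases scored relative to DMSO.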

[5] = read-out: Epidermal growth factor receptor (EGFR), EGFR (gene 1956); assay: BSK_hDFCGF_EGFR: BioMAP Diversity Plus: hDFCGF Assay for Epidermal growth factor receptor (EGFR) Biomarker Activity (AID 2283057); details: primary human foreskin fibroblasts; actives raise or lower the signal
How it was run: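 hDFCGF system, primary human foreskin fibroblasts; compound 24 h; EGFR measured by ELISA; DMSO = negative control/baseline; bidirectional fitting.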

[6] = read-out: Interleukin-8 (IL8), CXCL8 (gene 3576); assay: BSK_hDFCGF_IL8: BioMAP Diversity Plus: hDFCGF Assay for Interleukin-8 (IL8) Biomarker Activity (AID 2283058); details: primary human foreskin fibroblasts; actives raise or lower the signal
How it was run: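 IL-8 levels from compound-treated primary human fibroblasts were read by ELISA at 24 h, with DMSO serving as baseline for bidirectional fitting.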

[7] = BSK_hDFCGF_Proliferation: Cell Proliferation Assessment in the BioMAP Diversity Plus: hDFCGF Assay (AID 2283059); details: primary human foreskin fibroblasts;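 further: curves fitted for both rise and fall of signal versus DMSO baseline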
How it was run: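 This proliferation readout used SRB total-protein staining of human foreskin fibroblasts […], normalized to DMSO with bidirectional curve fitting.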

[8] = read-out: Macrophage colony-stimulating factor (MCSF), CSF1 (gene 1435); assay: BSK_hDFCGF_MCSF: BioMAP Diversity Plus: hDFCGF Assay for Macrophage colony-stimulating factor (MCSF) Biomarker Activity (AID 2283060); details: primary human foreskin fibroblasts; actives raise or lower the signal
How it was run: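 M-CSF levels, determined by ELISA, are taken at 24 h after dosing human skin fibroblasts. Responses in either direction are fitted with DMSO serving as the baseline.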

[9] = BSK_hDFCGF_SRB: Viability Assessment in the BioMAP Diversity Plus: hDFCGF Assay (AID 2283061); details: primary human foreskin fibroblasts;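 further: cells exposed to compound for 24 h before the read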
How it was run: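 Cells were dosed with test chemical, cultured 24 h, fixed with 10% TCA, then stained with 0.1% SRB and read at 560 nm. The fibroblasts were human foreskin primary cells, and DMSO served as baseline.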

[10] = read-out: Monokine induced gamma interferon (MIG), CXCL9 (gene 4283); assay: BSK_hDFCGF_MIG: BioMAP Diversity Plus: hDFCGF Assay for Monokine induced gamma interferon (MIG) Biomarker Activity (AID 2283063); details: primary human foreskin fibroblasts; actives raise or lower the signal
How it was run: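 MIG signal, determined by ELISA, reflects 24 h chemical exposure of human skin primary fibroblasts. DMSO serves as negative control and baseline.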

[11] = read-out: Vascular cell adhesion molecule 1 (VCAM1), VCAM1 (gene 7412); assay: BSK_hDFCGF_VCAM1: BioMAP Diversity Plus: hDFCGF Assay for Vascular cell adhesion molecule 1 (VCAM1) Biomarker Activity (AID 2283065); details: primary human foreskin fibroblasts; actives raise or lower the signal;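 on AC50: VCAM-1 protein level quantified by ELISA after 24 h chemical exposure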
How it was run: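 Cells are dosed, cultured for 24 h, then VCAM-1 is quantified by ELISA; signal increases and decreases are both fitted relative to DMSO.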

[12] = read-out: Plasminogen activator inhibitor-1 (PAI1), SERPINE1 (gene 5054); assay: BSK_hDFCGF_PAI1: BioMAP Diversity Plus: hDFCGF Assay for Plasminogen activator inhibitor-1 (PAI1) Biomarker Activity (AID 2283066); details: primary human foreskin fibroblasts; actives raise or lower the signal
How it was run: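 Primary dermal fibroblasts (human foreskin), hDFCGF system; compound 24 h; PAI-1 by ELISA; bidirectional fit vs DMSO control.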

[13] = read-out: Intercellular Adhesion Molecule 1 (ICAM1), ICAM1 (gene 3383); assay: BSK_KF3CT_ICAM1: BioMAP Diversity Plus: KF3CT Assay for Intercellular Adhesion Molecule 1 (ICAM1) Biomarker Activity (AID 2283067); details: primary human keratinocytes with fibroblasts; actives raise or lower the signal
How it was run: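 Dose the keratinocyte/fibroblast co-culture, wait 24 h, measure ICAM-1 by ELISA, then fit increases or decreases against DMSO. Cytotoxicity is checked in parallel cultures by SRB total-protein staining.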

[14] = read-out: Interferon-gamma inducible Protein 10 (IP10), CXCL10 (gene 3627); assay: BSK_KF3CT_IP10: BioMAP Diversity Plus: KF3CT Assay for Interferon-gamma inducible Protein 10 (IP10) Biomarker Activity (AID 2283068); details: primary human keratinocytes with fibroblasts; actives raise or lower the signal
How it was run: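 Signal is secreted/surface IP-10 by ELISA in a human primary skin co-culture of keratinocytes and foreskin fibroblasts, taken 24 h post-dosing; DMSO served as negative control.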

[15] = BSK_KF3CT_SRB: Viability Assessment in the BioMAP Diversity Plus: KF3CT Assay (AID 2283069); details: primary human keratinocytes with fibroblasts;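 further: total protein by sulforhodamine B staining as a cytotoxicity measure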
How it was run: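 Human primary keratinocyte plus foreskin fibroblast co-culture exposed to chemicals for 24 h. Total protein measured by 0.1% sulforhodamine B staining after 10% TCA fixation, read at 560 nm; bidirectional fitting versus DMSO baseline.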

[16] = read-out: TIMP metallopeptidase inhibitor 2 (TIMP2), TIMP2 (gene 7077); assay: BSK_KF3CT_TIMP2: BioMAP Diversity Plus: KF3CT Assay for TIMP metallopeptidase inhibitor 2 (TIMP2) Biomarker Activity (AID 2283071); details: primary human keratinocytes with fibroblasts; actives raise or lower the signal
How it was run: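 Cells: human keratinocytes co-cultured with foreskin fibroblasts. Treat with chemical, 24 h. Measure TIMP-2 by ELISA; fit curves bidirectionally vs DMSO baseline.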

[17] = read-out: Transforming growth factor beta 1 (TGFb1), TGFB1 (gene 7040); assay: BSK_KF3CT_TGFb1: BioMAP Diversity Plus: KF3CT Assay for Transforming growth factor beta 1 (TGFb1) Biomarker Activity (AID 2283072); details: primary human keratinocytes with fibroblasts; actives raise or lower the signal
How it was run: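 Primary human skin cells (keratinocytes, foreskin fibroblasts) were co-cultured, exposed to test chemical and sampled at 24 h. TGF-b1 levels were measured by ELISA and fitted bidirectionally relative to DMSO.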

[18] = read-out: TIMP metallopeptidase inhibitor 1 (TIMP1), TIMP1 (gene 7076); assay: BSK_hDFCGF_TIMP1: BioMAP Diversity Plus: hDFCGF Assay for TIMP metallopeptidase inhibitor 1 (TIMP1) Biomarker Activity (AID 2283062); details: primary human foreskin fibroblasts; actives raise or lower the signal
How it was run: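 Fibroblasts from human foreskin are treated with test chemical and harvested at 24 h. TIMP-1 is quantified by ELISA, and gain or loss of signal is scored against DMSO.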

[19] = read-out: Matrix Metallopeptidase 1 (MMP1), MMP1 (gene 4312); assay: BSK_hDFCGF_MMP1: BioMAP Diversity Plus: hDFCGF Assay for Matrix Metallopeptidase 1 (MMP1) Biomarker Activity (AID 2283064); details: primary human foreskin fibroblasts; actives raise or lower the signal
How it was run: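 Primary human foreskin fibroblasts in the hDFCGF system were dosed with test chemical, and MMP1 was measured by ELISA 24 h later. Values come from bidirectional curve fitting against the DMSO baseline.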

[20] = read-out: Interleukin-1 alpha (IL1a), IL1A (gene 3552); assay: BSK_KF3CT_IL1a: BioMAP Diversity Plus: KF3CT Assay for Interleukin-1 alpha (IL1a) Biomarker Activity (AID 2283070); details: primary human keratinocytes with fibroblasts; actives raise or lower the signal
How it was run: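 Human keratinocyte plus foreskin fibroblast primary co-culture, sampled 24 h after chemical dosing. IL-1a measured by ELISA; responses fitted bidirectionally against DMSO baseline (negative control), so gain or loss of signal both count.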

Measured: AC50

c1cc2ccc3cccc4ccc(c1)c2c34
inactive: [1] | [2] | [3] | [4] | [5] | [6] | [8] | [9] | [10] | [11] | [12] | [13] | [14] | [15] | [16] | [17]
active: [7] 15 µM

CCSC(=O)N(CC)C1CCCCC1
inactive: [1] | [2] | [3] | [4] | [5] | [6] | [7] | [8] | [9] | [18] | [10] | [11] | [12] | [13] | [14] | [15] | [16] | [17]

c1ccc(-c2ccccc2)cc1
inactive: [1] | [2] | [3] | [4] | [5] | [6] | [7] | [8] | [9] | [10] | [11] | [12] | [13] | [14] | [15] | [16] | [17]

CCCN(CCC)N=O
inactive: [1] | [2] | [3] | [4] | [5] | [6] | [7] | [8] | [9] | [10] | [19] | [11] | [12] | [13] | [14] | [15] | [20] | [16] | [17]

C[C@]12CCC(=O)C=C1CC[C@@H]1[C@@H]2CC[C@]2(C)C(=O)CC[C@@H]12
active: [7] 13.2 µM
inactive: [1] | [2] | [3] | [4] | [5] | [8] | [9] | [18] | [10] | [19] | [11] | [12] | [13] | [14] | [15] | [16] | [17]

Cc1ccccc1[N+](=O)[O-]
inactive: [1] | [2] | [3] | [4] | [5] | [7] | [8] | [9] | [18] | [10] | [19] | [11] | [12] | [13] | [14] | [15] | [16] | [17]

Cc1ccccc1O
inactive: [1] | [2] | [3] | [4] | [5] | [6] | [7] | [8] | [9] | [10] | [19] | [11] | [12] | [13] | [14] | [15] | [16] | [17]

Oc1c(Cl)c(Cl)c(Cl)c(Cl)c1Cl
active: [1] 10.2 µM and 13.1 µM | [2] 20 µM | [3] 20 µM | [4] 2.34 µM and 2.57 µM | [7] 3.11 µM and 8.24 µM | [8] 6.44 µM | [9] 7.08 µM and 12.4 µM | [10] 4.29 µM | [11] 10.2 µM and 4.61 µM | [12] 10.2 µM and 9.72 µM | [13] 10.2 µM and 16.6 µM | [14] 12.9 µM and 20 µM | [15] 6.37 µM | [16] 2.02 µM and 17.3 µM | [17] 15 µM
inactive: [2] | [5] | [6] | [8] | [15] | [17]

CCCCCCCCCc1ccc(O)cc1
active: [1] 14.1 µM | [2] 38.2 µM | [3] 33.6 µM | [4] 9.87 µM | [6] 17.2 µM | [7] 5.93 µM | [8] 13.6 µM | [9] 15.4 µM | [10] 14.9 µM | [11] 13.3 µM | [12] 15.5 µM | [13] 15.1 µM | [14] 13.4 µM | [15] 14.6 µM | [20] 15.6 µM | [16] 14.6 µM | [17] 13.5 µM
inactive: [5]

CCCCCCOC(=O)c1ccccc1C(=O)OCCCCCC
active: [4] 7.56 µM | [7] 11.2 µM
inactive: [1] | [2] | [3] | [5] | [9] | [10] | [19] | [11] | [12] | [13] | [14] | [15] | [20] | [16] | [17]

CC(C)C(=O)OCC(C)(C)C(OC(=O)C(C)C)C(C)C (stereo not given)
active: [7] 34.4 µM
inactive: [1] | [2] | [3] | [4] | [5] | [8] | [9] | [18] | [10] | [11] | [12] | [13] | [14] | [15] | [16] | [17]

CCC(C)(c1ccc(O)cc1)c1ccc(O)cc1
active: [1] 30.1 µM | [4] 20 µM | [7] 30.4 µM | [9] 27.7 µM | [11] 20 µM
inactive: [2] | [3] | [5] | [8] | [18] | [10] | [12] | [13] | [14] | [15] | [16] | [17]
